Among the data in PubChem BioAssay (EPA / NIEHS) are outcome and AC50 values, retold here.

Inconclusive results are not listed. The source holds several records for some structures; these can differ, active in one and inactive in another. Active and inactive are the calls of the source. The calls were made as follows, unless noted: active = hit-call score of the fitted dose curve at least 0.9, where 1 is the maximum; inactive = score below 0.9.

Usually AC50 stands for the concentration at which the activity in the assay is half-maximal.

The target of experiment [1] is mouse Estrogen Receptor alpha (Era), Esr1 (gene 13982) (UniProt P19785). Description: NVS_NR_mERa: NovaScreen (NVS) Nuclear Receptor Binding Assay for mouse Estrogen Receptor alpha (Era) (AID 2283378; active = hit-call score of the fitted dose curve at least 0.9, where 1 is the maximum;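 also: hit means loss of bound radioligand signal relative to DMSO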). A digest of the protocol: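 Cell-free radioligand competitive displacement binding, read by filter-based scintillation counting 18 h after dosing. Primary screen run in duplicate at 25 uM, actives retested in concentration series; loss of signal versus DMSO.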

Experiment [2] can be described thus: BSK_3C_Proliferation: Cell Proliferation Assessment in the BioMAP Diversity Plus: 3C Assay (AID 2283006). Conditions: primary human endothelial cells (HUVEC). A digest of the protocol:
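Proliferation as total protein: sulforhodamine B (0.1%) stain of TCA-fixed subconfluent human umbilical vein endothelial cells, absorbance 560 nm, 48 h after dosing. Activity fitted in both directions against DMSO baseline.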

Experiment [3] can be described thus: BSK_LPS_SRB: Viability Assessment in the BioMAP Diversity Plus: LPS Assay (AID 2283079).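 Also: total protein by sulforhodamine B absorbance as a cytotoxicity measure; measured one day after compound addition; fitted in both directions against DMSO so loss or gain of signal counts.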 Particulars: primary human HUVEC with PBMC. A digest of the protocol:
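Co-culture of human umbilical vein endothelial cells and PBMC, read 24 h after dosing. Total protein by 0.1% SRB staining after 10% TCA fixation, absorbance at 560 nm; bidirectional fit against DMSO.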

Read-out in experiment [4]: Tumor necrosis factor (Homo sapiens) (UniProt P01375)
Description: BSK_LPS_TNFa: BioMAP Diversity Plus: LPS Assay for Tumour Necrosis Factor alpha (TNFa) Biomarker Activity (AID 2283085). Particulars: primary human HUVEC with PBMC; actives raise or lower the signal. A digest of the protocol: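 TNFa was quantified by ELISA in LPS-activated co-cultures of human endothelial cells and PBMC, 24 h post-dosing. Both increases and decreases versus DMSO were fitted.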

Read-out in experiment [5]: Vascular cell adhesion molecule 1 (VCAM1), VCAM1 (gene 7412)
Description: BSK_LPS_VCAM1: BioMAP Diversity Plus: LPS Assay for Vascular cell adhesion molecule 1 (VCAM1) Biomarker Activity (AID 2283086). Conditions: primary human HUVEC with PBMC; actives raise or lower the signal. A digest of the protocol:
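VCAM-1 quantified by ELISA in an LPS-activated co-culture of human endothelial cells and peripheral blood mononuclear cells, read 24 h post-treatment. Fitted in both directions versus DMSO; parallel SRB staining flags overt cytotoxicity.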

Read-out in experiment [6]: Monocyte Chemoattractant Protein-1 (MCP1), CCL2 (gene 6347)
Description: BSK_SAg_MCP1: BioMAP Diversity Plus: SAg Assay for Monocyte Chemoattractant Protein-1 (MCP1) Biomarker Activity (AID 2283090). Particulars: primary human HUVEC with PBMC; actives raise or lower the signal. A digest of the protocol: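 Values derive from bidirectional fitting of ELISA-measured MCP1 against DMSO controls. Readings were taken 24 h after dosing human vascular endothelial cells co-cultured with peripheral blood mononuclear cells under superantigen stimulation.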

Read-out in experiment [7]: E-selectin (Homo sapiens) (UniProt P16581)
Description: BSK_SAg_Eselectin: BioMAP Diversity Plus: SAg Assay for Eselectin Biomarker Activity (AID 2283091). Particulars: primary human HUVEC with PBMC; actives raise or lower the signal. A digest of the protocol:
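Human umbilical vein endothelial cells co-cultured with peripheral blood mononuclear cells, SAg system. E-selectin is measured by ELISA 24 h after dosing and fitted bidirectionally against DMSO. Cytotoxicity is checked by SRB staining of parallel cultures.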

Read-out in experiment [8]: Monokine induced gamma interferon (MIG), CXCL9 (gene 4283)
Description: BSK_SAg_MIG: BioMAP Diversity Plus: SAg Assay for Monokine induced gamma interferon (MIG) Biomarker Activity (AID 2283092). Particulars: primary human HUVEC with PBMC; actives raise or lower the signal. A digest of the protocol: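 Measures CXCL9 protein by ELISA in a human vascular primary-cell co-culture (umbilical vein endothelium with PBMC) 24 h after chemical addition. Activity is scored up or down from the DMSO control.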

Read-out in experiment [9]: Interleukin-8 (IL8), CXCL8 (gene 3576)
Kind of experiment: BSK_SAg_IL8: BioMAP Diversity Plus: SAg Assay for Interleukin-8 (IL8) Biomarker Activity (AID 2283094). Particulars: primary human HUVEC with PBMC; actives raise or lower the signal. A digest of the protocol:
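ELISA readout of IL-8 from a superantigen-activated endothelial/PBMC primary human co-culture, taken 24 h post-dosing and fitted in both directions against DMSO; parallel SRB total-protein staining flags overt cytotoxicity.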

The nature of experiment [10]: BSK_SAg_Proliferation: Cell Proliferation Assessment in the BioMAP Diversity Plus: SAg Assay (AID 2283095).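 Also: relative cell number as total protein by SRB absorbance in sub-confluent culture.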 Conditions: primary human HUVEC with PBMC. A digest of the protocol:
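Relative cell number in the endothelial cell/PBMC co-culture was quantified at 96 h by SRB staining (0.1% SRB, 10% TCA fixation, read at 560 nm). Curves were fitted in both directions relative to DMSO baseline.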

Experiment [11] can be described thus: BSK_SAg_SRB: Viability Assessment in the BioMAP Diversity Plus: SAg Assay (AID 2283096).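 Also: cells read one day after compound addition; hits may be either gain or loss of signal compared with DMSO.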 Particulars: primary human HUVEC with PBMC. A digest of the protocol:
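This overt-cytotoxicity endpoint quantifies protein in human endothelial/PBMC co-cultures at 24 h using SRB absorbance (560 nm) after trichloroacetic acid fixation. Values reflect signal change from the DMSO negative control, fitted bidirectionally.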

Read-out in experiment [12]: Interferon-inducible T-cell alpha chemoattractant (ITAC), CXCL11 (gene 6373)
Description: BSK_hDFCGF_ITAC: BioMAP Diversity Plus: hDFCGF Assay for Interferon-inducible T-cell alpha chemoattractant (ITAC) Biomarker Activity (AID 2284251). Conditions: primary human foreskin fibroblasts. A digest of the protocol: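 Chemical dosing of primary human foreskin fibroblast cultures preceded ELISA measurement of I-TAC at 24 h. Response was analysed in the positive direction using DMSO as baseline, while parallel SRB staining measured cytotoxicity.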

Read-out in experiment [13]: Intercellular Adhesion Molecule 1 (ICAM1), ICAM1 (gene 3383)
Kind of experiment: BSK_BE3C_ICAM1: BioMAP Diversity Plus: BE3C Assay for Intercellular Adhesion Molecule 1 (ICAM1) Biomarker Activity (AID 2284278).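 Also: cell-surface ICAM-1 protein level quantified by ELISA.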 Conditions: primary human bronchial epithelial cells. A digest of the protocol:
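ICAM-1 quantified by ELISA and fitted against DMSO baseline, 24 h post-dosing in BE3C cultures of primary human lung bronchial epithelial cells. Cytotoxicity checked in parallel cultures by total protein SRB staining.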

Read-out in experiment [14]: Epidermal growth factor receptor (EGFR), EGFR (gene 1956)
Kind of experiment: BSK_BE3C_EGFR: BioMAP Diversity Plus: BE3C Assay for Epidermal growth factor receptor (EGFR) Biomarker Activity (AID 2284281). Conditions: primary human bronchial epithelial cells. A digest of the protocol:
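Measured 24 h after dosing in primary human bronchial epithelial cultures, EGFR was read by ELISA; gain of signal over DMSO control defined activity.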

Read-out in a further experiment: KRT18 (gene 3875)
Kind of experiment: BSK_BE3C_Keratin818: BioMAP Diversity Plus: BE3C Assay for Keratin 818 Biomarker Activity (AID 2284282). Conditions: primary human bronchial epithelial cells. A digest of the protocol: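 ELISA readout of Keratin 8/18 in human primary bronchial epithelial cultures after 24 h chemical exposure, DMSO baseline. Parallel SRB staining (0.1%, TCA-fixed, 560 nm) served as cytotoxicity check.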

Read-out in experiment [15]: Matrix Metallopeptidase 9 (MMP9), MMP9 (gene 4318)
Kind of experiment: BSK_BE3C_MMP9: BioMAP Diversity Plus: BE3C Assay for Matrix Metallopeptidase 9 (MMP9) Biomarker Activity (AID 2284283). Particulars: primary human bronchial epithelial cells. A digest of the protocol:
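Human primary bronchial epithelial cells exposed 24 h to compound. MMP9 quantified by ELISA. SRB total-protein staining of parallel cultures assesses cytotoxicity. Positive-direction fit relative to DMSO.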

Read-out in experiment [16]: TIMP metallopeptidase inhibitor 2 (TIMP2), TIMP2 (gene 7077)
Description: BSK_hDFCGF_TIMP2: BioMAP Diversity Plus: hDFCGF Assay for TIMP metallopeptidase inhibitor 2 (TIMP2) Biomarker Activity (AID 2284289). Particulars: primary human foreskin fibroblasts. A digest of the protocol: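 Primary human foreskin fibroblasts in the hDFCGF system, dosed for 24 h; TIMP-2 level measured by ELISA, fitted in the positive direction against DMSO; cytotoxicity checked in parallel by sulforhodamine B total protein staining.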

Read-out in experiment [17]: Thrombomodulin, THBD (gene 7056)
Description: BSK_LPS_Thrombomodulin: BioMAP Diversity Plus: LPS Assay for Thrombomodulin Biomarker Activity (AID 2284296). Particulars: primary human HUVEC with PBMC. A digest of the protocol: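 Thrombomodulin on the surface of LPS-activated endothelial/PBMC co-cultures was quantified by ELISA at 24 hours post-dosing, with DMSO as baseline. Parallel SRB total-protein staining flagged overt cytotoxicity.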

A short description of experiment [18]: ATG_XTT_Cytotoxicity: Cytotoxicity Assessment in the Attagene TRANS-FACTORIAL HepG2 Assay (AID 2283584; active = hit-call score of the fitted dose curve at least 0.9, where 1 is the maximum). A digest of the protocol: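 HepG2 cells transiently transfected with GAL4-UAS multiple reporter units, dosed 24 h; cytotoxicity read by XTT as loss of signal versus DMSO baseline.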
Experiment [19] deals with X-box-binding protein 1 (Homo sapiens) (UniProt P17861). Description: ATG_Xbp1_CIS: Attagene CIS-FACTORIAL HepG2 Assay for human X-box Binding Protein 1 (XBP1) (AID 2282972). Conditions: HepG2 XBP1 cis-element reporter, Attagene multiplex; actives raise or lower the signal. A digest of the protocol:
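Read-out: fluorescent reporter mRNA fragments resolved by capillary electrophoresis after RT-PCR. Human HepG2 liver cells carried transfected cis-promoter reporter units and were exposed to chemicals for 24 hours. Gain or loss of signal fitted relative to DMSO baseline.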

Sequence of Tumor necrosis factor (Homo sapiens) (P01375 whole entry, looked up): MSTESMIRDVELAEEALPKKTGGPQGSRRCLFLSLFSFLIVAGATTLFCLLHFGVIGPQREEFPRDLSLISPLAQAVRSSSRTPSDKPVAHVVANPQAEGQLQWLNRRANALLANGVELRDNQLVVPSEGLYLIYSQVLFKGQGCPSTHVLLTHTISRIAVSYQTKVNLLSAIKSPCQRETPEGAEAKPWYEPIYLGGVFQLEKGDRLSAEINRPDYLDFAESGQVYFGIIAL
Sequence of E-selectin (Homo sapiens) (P16581 whole entry, looked up): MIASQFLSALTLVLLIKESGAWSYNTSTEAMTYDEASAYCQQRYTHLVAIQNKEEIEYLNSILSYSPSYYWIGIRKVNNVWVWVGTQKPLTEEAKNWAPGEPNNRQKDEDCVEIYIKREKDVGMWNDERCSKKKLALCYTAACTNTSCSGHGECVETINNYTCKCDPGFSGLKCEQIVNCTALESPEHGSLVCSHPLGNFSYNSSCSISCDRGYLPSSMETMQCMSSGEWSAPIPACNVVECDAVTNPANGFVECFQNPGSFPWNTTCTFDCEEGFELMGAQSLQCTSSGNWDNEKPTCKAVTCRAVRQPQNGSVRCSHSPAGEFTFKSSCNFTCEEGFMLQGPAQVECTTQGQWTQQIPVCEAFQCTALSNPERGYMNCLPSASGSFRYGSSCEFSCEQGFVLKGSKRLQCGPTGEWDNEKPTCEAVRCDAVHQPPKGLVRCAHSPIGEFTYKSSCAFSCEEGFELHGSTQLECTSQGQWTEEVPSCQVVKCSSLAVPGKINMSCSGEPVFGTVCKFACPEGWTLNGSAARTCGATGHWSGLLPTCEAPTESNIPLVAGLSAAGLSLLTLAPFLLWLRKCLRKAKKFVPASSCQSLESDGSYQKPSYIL
Sequence of mouse Estrogen Receptor alpha (Era), Esr1 (gene 13982) (P19785 whole entry, looked up): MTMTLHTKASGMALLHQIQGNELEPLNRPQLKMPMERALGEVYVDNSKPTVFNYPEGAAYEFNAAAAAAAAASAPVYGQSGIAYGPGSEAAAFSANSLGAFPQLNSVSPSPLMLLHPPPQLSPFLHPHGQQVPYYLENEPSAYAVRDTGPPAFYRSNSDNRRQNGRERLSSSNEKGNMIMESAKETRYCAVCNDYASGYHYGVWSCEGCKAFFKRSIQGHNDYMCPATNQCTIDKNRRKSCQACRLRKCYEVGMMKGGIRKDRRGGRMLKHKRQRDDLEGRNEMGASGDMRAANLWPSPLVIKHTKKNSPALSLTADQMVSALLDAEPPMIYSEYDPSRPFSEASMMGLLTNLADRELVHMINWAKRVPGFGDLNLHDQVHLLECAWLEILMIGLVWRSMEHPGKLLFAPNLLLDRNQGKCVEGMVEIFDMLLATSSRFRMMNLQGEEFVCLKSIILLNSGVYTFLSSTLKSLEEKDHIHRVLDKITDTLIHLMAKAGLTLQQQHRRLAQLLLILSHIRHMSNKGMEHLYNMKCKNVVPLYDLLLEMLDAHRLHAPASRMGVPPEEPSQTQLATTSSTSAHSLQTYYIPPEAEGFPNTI
Sequence of X-box-binding protein 1 (Homo sapiens) (P17861 whole entry, looked up, the tested form may be a part): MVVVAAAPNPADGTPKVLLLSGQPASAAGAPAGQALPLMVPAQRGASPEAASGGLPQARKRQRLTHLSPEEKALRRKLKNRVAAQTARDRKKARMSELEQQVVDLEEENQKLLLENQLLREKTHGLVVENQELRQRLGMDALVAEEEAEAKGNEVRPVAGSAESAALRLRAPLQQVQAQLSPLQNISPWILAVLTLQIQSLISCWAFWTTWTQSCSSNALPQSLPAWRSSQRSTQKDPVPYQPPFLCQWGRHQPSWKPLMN

For the compound `CC(C)(C)C(=O)C(=O)O`, in experiment [1], the compound was called inactive.

Regarding `CC(C)C1OCCN1CCOC(=O)NCCCCCCNC(=O)OCCN1CCOC1C(C)C` (stereo unspecified), the result in experiment [2], in [3], in experiment [4], in experiment [5], in [6] and in experiment [7] was inactive. Moreover, the outcome in experiment [8], in experiment [9], in experiment [10], in experiment [11], in experiment [12] and in [13] was inactive. Besides, the outcome (in experiment [14]; with KRT18 (gene 3875); in experiment [15]; in [16]; in experiment [17]) was inactive.

Regarding `Oc1cccc2ccccc12`, the outcome in [2], in experiment [3], in experiment [4], in experiment [5], in experiment [6] and in experiment [7] was inactive. Moreover, the result in experiment [8], in experiment [9], in experiment [11] and in experiment [18] was inactive. In addition, the AC50 in [10] is 3.97 µM (active).

Consider `CC/C=C\CCO`, for which the compound was classed as inactive in [18].

Consider `Cc1c(C(N)=O)cc([N+](=O)[O-])cc1[N+](=O)[O-]`, for which the result in [2], in [3], in experiment [4], in experiment [5], in [6] and in [7] was inactive. The outcome in experiment [8], in experiment [9], in experiment [10], in [11], in experiment [12] and in [13] was inactive. Further, the outcome (in experiment [14]; in the experiment with KRT18 (gene 3875); in [15]; in experiment [16]; in experiment [17]) was inactive. For the same compound, the AC50 in experiment [15] was 15.4 µM (active); in experiment [17] it was 0.149 µM (active).

`N#CCN(CC#N)CCN(CC#N)CC#N`: the outcome in experiment [19] and in experiment [18] was inactive.
